# Records with an inconclusive call do not appear. Where a call stands in place of a potency, no number is given. Activity calls are given as the source filed them. Calls come from the whole dose curve.
# Assay: qHTS for Inhibitors of Cell Surface uPA Generation: Wild-type Protective Antigen (WT-PrAg) Counterscreen for Cherry-picked Compounds
# Conditions: cells, WT protective antigen toxicity counterscreen; series mostly up to 115 µM
row,SMILES,Potency
1,O=C(NCCc1cn2ccsc2n1)c1cccs1,inactive
2,Cn1nc(C(C)(C)C)c([N+](=O)[O-])c1C(=O)N1CCOCC1,inactive
3,Cc1cccc(N2CCN(Cc3ccc(Br)o3)CC2)c1C,inactive
4,Cc1ccc(S(=O)(=O)Nc2nc(C)cc(N/N=C/c3ccc(O)cc3)n2)cc1,inactive
5,CCN(CC)CCNC(=O)/C(=C/c1cn(CC)c2ccccc12)NC(=O)c1cc(OC)c(OC)c(OC)c1,inactive
6,C=CCn1c(SCCN2C(=O)c3ccccc3C2=O)nc2scc(-c3ccc(F)cc3)c2c1=O,inactive
7,CC(C)C[C@H]1CN([C@@H](CC(C)C)CN2CCCC2CN2C(=S)NC[C@@H]2Cc2ccc(O)cc2)C(=S)N1CC1CCCCC1 (stereo not given in full),inactive
8,O=C(Nc1cccc(C2=NCCN2)c1)Nc1cccc(C2=NCCN2)c1,inactive
9,CCCCN(CC(=O)Nc1cccc(S(=O)(=O)N2CCCC2)c1)Cc1nc2ccccc2c(=O)[nH]1,inactive
10,O=C(CCc1ccccc1)NNC(=O)c1cccc(F)c1,inactive
11,Cc1ccc2oc(C(=O)N(Cc3ccc(N(C)C)cc3)C3CCS(=O)(=O)C3)c(C)c2c1 (stereo not given),inactive
12,O=C(N/C(=C\c1cccc([N+](=O)[O-])c1)C(=O)N1CCOCC1)c1ccc([N+](=O)[O-])cc1,inactive
13,Cc1ccccc1-c1nnc(SCC(=O)NCC2CCCO2)o1 (stereo not given),inactive
14,Cc1ccc(-c2nc(CS(=O)(=O)CC(=O)NCc3cccc(F)c3)c(C)o2)cc1,inactive
15,CCc1ccc(NCc2nc(-c3ccccc3)no2)cc1,inactive
16,Cc1ccccc1NC1c2ccccc2C(=O)N1Cc1ccco1 (stereo not given),inactive
17,Cc1cc(C)n2c(SCC#N)nnc2n1,inactive
18,COc1ccc(CCNC(=O)Cn2cccc2C(=O)c2ccccc2)c(OC)c1,inactive
19,O=C(CN(c1ccccc1F)S(=O)(=O)c1ccccc1)Nc1ccc2c(c1)OCCO2,inactive
20,O=c1[nH]c(SCc2cccc(Cl)c2)nc2ccccc12,inactive

row,SMILES,Potency
1,CC1=NN(C(N)=S)C(=O)C1N=Nc1ccccc1C(=O)O (stereo not given),inactive
2,CN1CC[C@]23c4ccccc4N[C@H]1[C@]21CCN(C)[C@H]3Nc2ccccc21,inactive
3,CCOc1ccc(CN2CCN(C(=O)Cc3ccccc3)CC2)cc1,inactive
4,N#Cc1ccccc1Sc1ccccc1C(=O)Nc1ccc(Br)cc1,inactive
5,CCOc1ccc(NC(=S)N2CCC(c3ccc(C)cc3)C2)cc1 (stereo not given),inactive
6,C=CCN1C=C2C(=O)C(C)(OC(=O)c3cnc4ccccc4n3)C(=O)C=C2C=C1/C=C/COC (stereo not given),inactive
7,Cc1cc(=O)[nH]c(=S)[nH]1,inactive
8,O=C(/C=C/c1cccc(Oc2ccccc2)c1)N1CCOCC1,inactive
9,Cc1ccc(C)c(N2N=C(C(=O)N(CC(C)C)c3c(N)n(Cc4ccccc4)c(=O)[nH]c3=O)CCC2=O)c1,inactive
10,CC1(C)CC(CCC(=O)NC(=S)Nc2ccccc2Cl)C(=O)O1 (stereo not given),inactive
11,CC1(NC(=O)CSc2nnc(-c3c[nH]c4ccccc34)n2C2CC2)CCS(=O)(=O)C1 (stereo not given),inactive
12,O=C(NCCCN1CCCC1=O)c1cccc(Oc2ccccc2)c1,inactive
13,COc1ccc(N(CN2C(=O)c3ccccc3C2=O)C(=O)C(C)C)cc1,inactive
14,COc1ccc(Cc2nnc(Nc3ccc(C)cc3)o2)cc1OC,inactive
15,COc1ccc(CCNC(=O)Cn2c(=O)n(-c3cc(F)ccc3F)c(=O)c3sccc32)cc1OC,inactive
16,Cc1ccc(S(=O)(=O)NCC(=O)N/N=C/c2ccc(Cl)cc2)cc1,inactive
17,CC(C)CCN1C(=O)c2ccc(-c3nc4ccccc4c(=O)o3)cc2C1=O,inactive
18,COc1cccc(C(=O)NCc2ccc3[nH]c(C)cc3c2)c1,inactive
19,Cc1nc2ccc(Br)cn2c1C(=O)N/N=C\c1ccccc1Cl,inactive
20,Cc1c(NC(=O)C(C)OC(=O)CCC2CCCC2)c(=O)n(-c2ccccc2)n1C (stereo not given),inactive

# From PubChem BioAssay AID720518 (National Center for Advancing Translational Sciences (NCATS), 2013)
